In PubChem BioAssay:
Where “and” joins values, the source holds several entries; their conditions need not be identical. Equal entries are not always repeated. Calls of active or inactive are those of the source. Unless noted, the rule behind the calls is not given here.

What was measured:
[1] = resazurin metabolic signal in HepG2 cells – cell-based, resazurin fluorescence, 24 h, PK04 Diversity Set, profiling panel (AID 1172); details: HepG2 viability, higher = more signal
[2] = budding yeast growth changes without added modifier – OD600, strain BY4716, 24 h, basal condition, primary screen (AID 1173); details: S. cerevisiae BY4716 growth, OD600, 24 h; higher = more signal, called active from +8 up or from −8 down
[3] = viability profiling in MM1S myeloma cells – cell-based, resazurin fluorescence, basal, 24 h, PK04 Diversity Set, profiling panel (AID 1174); details: higher = more signal, called active from +8 up or from −8 down;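 note: MM1S multiple myeloma cell line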
[4] = molecular target: Dihydroorotate dehydrogenase (quinone), mitochondrial (Plasmodium falciparum (isolate 3D7)) (UniProt Q08210); assay: inhibition of P. falciparum DHODH – biochemical, C-terminal His tag, absorbance 600 nm, primary screen (AID 1175); details: PfDHODH enzyme, DCIP absorbance 600 nm; higher = more signal, called active from +8 up or from −8 down;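 note: recombinant parasite enzyme with a five histidine tag at its C terminus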
[5] = inhibition of PAO1 biofilm formation – strain PAO1, LB-PBS medium, absorbance 600 nm, primary screen (AID 1176); details: P. aeruginosa PAO1 growth/biofilm, A600, 12 h; higher = more signal
[6] = growth modulation of vineyard yeast isolate – strain RM11-1a, OD600, basal, 24 h, primary screen (AID 1177);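 note: cultures grown under basal conditions with no added stressor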; details: S. cerevisiae RM11-1a growth, OD600, 24 h; higher = more signal, called active from +8 up or from −8 down
[7] = growth of efflux-deficient E. coli DRC39 – strain DRC39, OD650, 24 h, E. coli filamentation inducers, primary screen (AID 1178);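 note: growth measured as culture turbidity by optical density at 650 nm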; details: E. coli DRC39 acrAB, higher = more signal, called active from +8 up or from −8 down
[8] = growth of efflux-deficient E. coli DRC39 – strain DRC39, OD650, 48 h, E. coli filamentation inducers, primary screen (AID 1179);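 note: screen aims at cell division blockers that make cells filament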; details: E. coli DRC39 delta-acrAB growth, higher = more signal, called active from +8 up or from −8 down
[9] = viability profiling in RPMI8226 myeloma cells – cell-based, resazurin fluorescence, basal, 24 h, PK04 Diversity Set, profiling panel (AID 1180); details: higher = more signal;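 note: RPMI8826 multiple myeloma cell line at 5000 cells per well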
[10] = molecular target: E3 ubiquitin-protein ligase XIAP (Homo sapiens) (UniProt P98170); assay: small molecules binding XIAP protein – biophysical, small-molecule microarray, fluorescence 635 nm, primary screen (AID 1181); details: higher = more signal;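 note: score merges 667 nm emission and signal to noise over triplicate slides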
[11] = system: XIP peptide (Xip251-270) binding; assay: XIP fragment 251-270 binding compounds – biochemical, small-molecule microarray, fluorescence 635/667 nm, 0.1 µg/mL protein, primary screen (AID 1182); details: fluorescent protein binding, 635 nm, higher = more signal, called active from +8 up or from −8 down
XIP peptide (Xip251-270) = assay: compounds binding XIP fragment 251-270 – biochemical, small-molecule microarray, fluorescence 635/667 nm, 0.5 µg/mL protein, primary screen (AID 1183); details: fluorescence 635 nm, higher = more signal
[12] = blood-stage malaria parasite viability loss – strain 3D7, DAPI fluorescence, 100 nL, primary screen (AID 1184);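 note: parasites grown inside human red blood cells in medium with human serum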; details: P. falciparum 3D7 growth, 3 d, higher = more signal
[13] = molecular target: Homeobox protein Hox-A13 (Mus musculus) (UniProt Q62424); assay: disruptors of Hoxa13 oligonucleotide interaction – biochemical, fluorescence polarization, labeled oligonucleotide, primary screen (AID 1185); details: Hoxa13:DNA binding, 15 min, higher = more signal, called active from +8 up or from −8 down
[14] = blockers of DNA damage checkpoint Chk1 activation – imaging, HeLa, hydroxyurea, phospho-Chk1 antibody, percent positive cells, primary screen (AID 1186); details: hydroxyurea-induced phospho-Chk1 immunofluorescence imaging, higher = more signal
[15] = blockers of DNA damage checkpoint Chk1 activation – imaging, HeLa, hydroxyurea, phospho-Chk1 nuclear intensity, primary screen (AID 1187); details: hydroxyurea-induced phospho-Chk1 immunofluorescence imaging, higher = more signal

Chain of E3 ubiquitin-protein ligase XIAP (Homo sapiens) (P98170 whole entry, looked up, the tested form may be a part): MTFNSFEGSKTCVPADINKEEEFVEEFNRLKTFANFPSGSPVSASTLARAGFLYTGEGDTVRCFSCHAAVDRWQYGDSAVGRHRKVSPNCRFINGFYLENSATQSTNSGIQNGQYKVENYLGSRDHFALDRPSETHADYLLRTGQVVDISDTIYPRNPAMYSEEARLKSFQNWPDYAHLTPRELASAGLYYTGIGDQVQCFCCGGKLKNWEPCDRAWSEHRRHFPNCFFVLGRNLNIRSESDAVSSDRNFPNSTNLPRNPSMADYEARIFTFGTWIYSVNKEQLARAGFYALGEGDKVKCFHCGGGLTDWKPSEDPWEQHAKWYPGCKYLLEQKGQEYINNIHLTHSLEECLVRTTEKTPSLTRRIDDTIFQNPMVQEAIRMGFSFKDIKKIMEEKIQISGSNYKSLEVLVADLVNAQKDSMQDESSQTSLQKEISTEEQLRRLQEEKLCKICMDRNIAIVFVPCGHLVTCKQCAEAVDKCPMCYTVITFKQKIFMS
Chain of Dihydroorotate dehydrogenase (quinone), mitochondrial (Plasmodium falciparum (isolate 3D7)) (Q08210 whole entry, looked up): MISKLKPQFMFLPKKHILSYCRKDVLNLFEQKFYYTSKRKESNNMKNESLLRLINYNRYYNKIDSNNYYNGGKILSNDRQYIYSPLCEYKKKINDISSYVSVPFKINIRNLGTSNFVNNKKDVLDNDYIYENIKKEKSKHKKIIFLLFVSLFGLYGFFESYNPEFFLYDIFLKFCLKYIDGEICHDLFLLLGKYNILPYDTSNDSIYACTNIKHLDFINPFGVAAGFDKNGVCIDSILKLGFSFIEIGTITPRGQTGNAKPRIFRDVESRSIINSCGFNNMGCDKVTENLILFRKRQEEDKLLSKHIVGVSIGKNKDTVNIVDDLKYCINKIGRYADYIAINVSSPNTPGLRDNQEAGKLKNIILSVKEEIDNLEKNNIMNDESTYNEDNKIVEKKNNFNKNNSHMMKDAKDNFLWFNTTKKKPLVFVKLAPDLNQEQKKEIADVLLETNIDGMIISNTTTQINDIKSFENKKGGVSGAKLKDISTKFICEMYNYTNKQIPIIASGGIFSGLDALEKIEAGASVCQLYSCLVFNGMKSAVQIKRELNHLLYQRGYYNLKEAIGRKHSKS
Chain of Homeobox protein Hox-A13 (Mus musculus) (Q62424 whole entry, looked up): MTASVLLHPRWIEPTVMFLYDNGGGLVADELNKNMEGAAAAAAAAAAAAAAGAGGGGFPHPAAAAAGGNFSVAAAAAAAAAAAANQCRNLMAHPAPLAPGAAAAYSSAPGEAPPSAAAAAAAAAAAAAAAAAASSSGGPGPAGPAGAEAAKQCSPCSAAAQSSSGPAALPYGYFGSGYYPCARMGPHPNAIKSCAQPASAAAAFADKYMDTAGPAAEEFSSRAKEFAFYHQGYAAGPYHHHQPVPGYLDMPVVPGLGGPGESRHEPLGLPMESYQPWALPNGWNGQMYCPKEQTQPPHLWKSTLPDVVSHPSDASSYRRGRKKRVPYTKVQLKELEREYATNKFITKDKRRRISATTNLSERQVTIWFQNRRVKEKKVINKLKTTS

Row | Structure (SMILES) | z-score [1] | z-score [2] | z-score [3] | composite z-score [4] | z-score [5] | z-score [6] | z-score [7] | z-score [8] | z-score [9] | composite z-score [10] | composite z-score [11] | composite z-score (XIP peptide (Xip251-270)) | z-score [12] | z-score [13] | z-score [14] | z-score [15]
1 | C[C@@H]1CC[C@H]2C(=O)O[C@H](CN=[N+]=[N-])CN2[C@H]1c1ccc(Br)cc1 | -0.528 and 0.231 | -3.44 (inactive) and -4.5 (inactive) | -0.586 (inactive) and 0.637 (inactive) | 0.41 (inactive) and 0.841 (inactive) | 1.39 (inactive) and -0.0204 (inactive) | -0.505 (inactive) and 1.67 (inactive) | -0.686 (inactive) and -0.801 (inactive) | -0.633 (inactive) and -1.31 (inactive) | -1.38 and 0.417 | 0.0871 and 0.277 | -0.036 (inactive) and -0.0365 (inactive) | 0.183 and 0.186 | -2.02 and -0.068 | -1.98 (inactive) and -3.31 (inactive) | – | –
2 | C=CCN(C(=O)C(c1cccs1)N(C(=O)/C=C\C(=O)O)C(C)(C)CO)C(C)(C)C (stereo not given) | -0.432 and -0.115 | -1.64 (inactive) and -0.838 (inactive) | 0.626 (inactive) and 0.391 (inactive) | -0.98 (inactive) and -0.499 (inactive) | 0.454 (inactive) and -0.0837 (inactive) | -1.86 (inactive) and -1.72 (inactive) | 1.97 (inactive) and 0.291 (inactive) | 2.07 (inactive) and 0.946 (inactive) | 0.356 and 0.366 | -0.0669 and 0.0153 | 0.075 (inactive) and -0.479 (inactive) | -0.796 and 0.851 | 0.37 and -0.0391 | 0.692 (inactive) and 0.558 (inactive) | -0.225 (inactive) and -0.215 (inactive) | 0.269 (inactive) and 0.799 (inactive)
3 | C=CC[C@@H](O)c1ccc(OCCO)cc1 | -0.369 and -0.32 | -5.91 (inactive) and -1.94 (inactive) | -1.12 (inactive) and -0.281 (inactive) | -0.744 (inactive) and -1.16 (inactive) | 0.674 (inactive) and 0.945 (inactive) | -1.1 (inactive) and -1.56 (inactive) | 0.0207 (inactive) and 0.149 (inactive) | 0.433 (inactive) and 0.571 (inactive) | 0.0629 and 0.237 | -0.31 and -0.102 | -0.0335 (inactive) and 0.172 (inactive) | 0.184 and -0.25 | 0.667 and 0.717 | -0.948 (inactive) and -0.931 (inactive) | -0.442 (inactive) and -0.507 (inactive) | 0.186 (inactive) and -0.0561 (inactive)
4 | C=CCN(CCCC)C(=O)C(c1cccs1)N(CCOCCO)C(=O)/C=C\C(=O)O (stereo not given) | -0.313 and -1.09 | -0.8 (inactive) and 0.678 (inactive) | -0.0247 (inactive) and -0.0815 (inactive) | -1.49 (inactive) and -0.811 (inactive) | 0.0126 (inactive) and 0.177 (inactive) | -1.34 (inactive) and -1.13 (inactive) | 0.423 (inactive) and 0.0136 (inactive) | 0.629 (inactive) and 0.633 (inactive) | 0.0517 and 0.181 | -0.352 and -0.234 | 0.455 (inactive) and 0.476 (inactive) | -0.836 and -0.765 | 0.329 and -0.0611 | 0.578 (inactive) and 0.724 (inactive) | -0.36 (inactive) and 0.442 (inactive) | 0.132 (inactive) and 1.47 (inactive)
5 | C[C@@H](ON=C1[C@H]2CCn3c(=O)n(-c4ccccc4)c(=O)n3[C@H]2[C@H](O)[C@@H]2O[C@H]12)c1cn([C@H](CO)Cc2ccccc2)nn1 | -1.08 | 0.394 (inactive) | -1.42 (inactive) | -0.469 (inactive) | -0.525 (inactive) | 0.122 (inactive) | 0.777 (inactive) | 1.12 (inactive) | -1.65 | -0.0208 | 0.764 (inactive) | 0.297 | -0.516 | -2.41 (inactive) | – | –
6 | COC(=O)C1=C2N(Cc3ccccc3)C(C)=C(C(=O)OC)[C@@H](c3ccccc3)N2C(=O)[C@](O)(C(=O)OC)C1 | 1.08 and -0.565 | -0.875 (inactive) and -0.828 (inactive) | 0.7 (inactive) and 0.349 (inactive) | 0.268 (inactive) and -0.608 (inactive) | -0.318 (inactive) and 0.216 (inactive) | -0.321 (inactive) and 0.0615 (inactive) | 0.0099 (inactive) and -0.163 (inactive) | -0.184 (inactive) and -0.224 (inactive) | 1 and -0.272 | 0.0623 and 0.43 | 0.109 (inactive) and 0.0955 (inactive) | 0.23 and 0.64 | 0.166 and -0.0932 | -5.1 (inactive) and -1.13 (inactive) | – | –
